Experiment [1] in a line: qHTS assay for identifying genotoxic compounds that show differential cytotoxicity against isogenic chicken DT40 cell lines with known DNA damage response pathways - wild type cell line (AID 743012). Further: nearly all actives have a fitted effect of over 60% in size. Further: potency means the concentration at half of the fitted maximal effect. In a few lines:
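Parental DNA repair-proficient DT40 cells, 300 per well, were pre-incubated ~0.5 h at 37 C/5% CO2, pin-dosed with compounds in DMSO, then incubated 40 h. Viability was read as CellTiter-Glo luminescence after 30 min at room temperature.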
In general terms: Quantitative high-throughput screening tests each substance at several concentrations.

A short description of experiment [2]: qHTS assay for identifying genotoxic compounds that show differential cytotoxicity against isogenic chicken DT40 cell lines with known DNA damage response pathways - Rev3 mutant cell line (AID 743014). Further: nearly all actives have a fitted effect of over 55% in size. Further: potency means the concentration at half of the fitted maximal effect.
Experiment [3] is described as follows: qHTS assay for identifying genotoxic compounds that show differential cytotoxicity against isogenic chicken DT40 cell lines with known DNA damage response pathways - Rad54/Ku70 mutant cell line (AID 743015). Further: nearly all actives have a fitted effect of over 60% in size. Further: potency means the concentration at half of the fitted maximal effect.
A short description of experiment [4]: qHTS assay to identify small molecule antagonists of the androgen receptor (AR) signaling pathway - cell viability counter screen (AID 743033; further: nearly all actives have a fitted effect of over 45% in size).
The target in experiment [5] is Androgen receptor (Homo sapiens) (UniProt P10275). As to the kind of experiment: qHTS assay to identify small molecule antagonists of the androgen receptor (AR) signaling pathway (AID 743035; active means well fitted inhibition curve with a large enough effect in the signal ratio in the repeat runs, not every such curve was filed as active; the % refers to the signal ratio). In a few lines: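 HEK293 cells stably carrying a UAS-driven beta-lactamase reporter (AR-UAS-bla GripTite) were plated for 4 h at 37C, then given compound and the agonist R1881 and incubated 16 h. Reporter activity was read by LiveBLAzer B/G FRET fluorescence after 2 h at room temperature.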
Chain of Androgen receptor (Homo sapiens) (P10275 whole entry, looked up): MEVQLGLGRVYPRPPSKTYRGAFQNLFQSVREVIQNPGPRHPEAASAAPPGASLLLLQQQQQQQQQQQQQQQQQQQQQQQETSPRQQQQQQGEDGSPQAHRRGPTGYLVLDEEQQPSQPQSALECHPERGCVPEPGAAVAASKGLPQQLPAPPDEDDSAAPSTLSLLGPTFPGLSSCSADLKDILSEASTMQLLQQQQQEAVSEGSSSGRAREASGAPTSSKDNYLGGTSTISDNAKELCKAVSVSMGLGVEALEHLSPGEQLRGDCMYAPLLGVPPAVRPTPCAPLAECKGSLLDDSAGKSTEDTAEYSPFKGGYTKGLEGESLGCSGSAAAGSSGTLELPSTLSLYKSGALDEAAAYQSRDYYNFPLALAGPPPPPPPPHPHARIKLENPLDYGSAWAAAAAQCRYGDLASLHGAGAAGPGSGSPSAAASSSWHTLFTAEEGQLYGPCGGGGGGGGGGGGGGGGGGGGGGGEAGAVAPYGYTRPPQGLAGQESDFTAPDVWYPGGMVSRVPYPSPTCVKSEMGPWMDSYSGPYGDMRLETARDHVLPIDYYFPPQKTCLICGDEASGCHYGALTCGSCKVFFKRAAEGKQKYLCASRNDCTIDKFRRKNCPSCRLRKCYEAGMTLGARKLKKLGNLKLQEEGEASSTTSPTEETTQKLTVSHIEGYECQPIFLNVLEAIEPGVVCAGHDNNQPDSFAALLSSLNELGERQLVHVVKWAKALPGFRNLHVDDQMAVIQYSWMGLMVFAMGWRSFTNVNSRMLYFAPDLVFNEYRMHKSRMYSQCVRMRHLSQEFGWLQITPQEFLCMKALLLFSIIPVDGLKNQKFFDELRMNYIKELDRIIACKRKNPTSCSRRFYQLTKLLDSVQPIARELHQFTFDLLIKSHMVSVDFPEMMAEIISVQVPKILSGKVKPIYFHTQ

Experiment [6] can be described thus: qHTS assay to identify small molecule antagonists of the androgen receptor (AR) signaling pathway using the MDA cell line - cell viability counter screen (AID 743041; further: nearly all actives have a fitted effect of over 45% in size). The gist of the method: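 MDA-kb2 AR-luc human breast carcinoma cells (MMTV-luciferase, AR/GR responsive) were treated with compounds plus R1881 agonist for 16 h at 37 °C. Viability was read as CellTiter-Fluor fluorescence in the same wells as the reporter assay.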

For experiment [7], the target named is Androgen receptor (Homo sapiens) (UniProt P10275). Put plainly: qHTS assay to identify small molecule antagonists of the androgen receptor (AR) signaling pathway using the MDA cell line (AID 743042; further: nearly all actives have a fitted effect of over 55% in size). The gist of the method: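 MDA-kb2 cells (human breast carcinoma, stably carrying an MMTV-luciferase reporter responsive to AR and GR) were plated at 3,000 cells/well and preincubated 5 hr at 37C, then given compound plus R1881 agonist for 16 h. ONE-Glo luminescence was read.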

Experiment [8] is described as follows: qHTS assay to identify small molecule antagonists of the thyroid receptor (TR) signaling pathway - cell viability counter screen (AID 743064). Further: nearly all actives have a fitted effect of over 50% in size. In a few lines:
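GH3.TRE-Luc cells, 4 h pre-plating; cpd + T3 1 nM final; 37 °C 23.5 h; CellTiter-Fluor 30 min; fluorescence read.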

For experiment [9], the system named is thyroid hormone receptor (rat, GH3 cells). As to the kind of experiment: qHTS assay to identify small molecule agonists of the thyroid receptor (TR) signaling pathway (AID 743066; calls by dose curve).
Experiment [10] can be described thus: qHTS assay to identify small molecule antagonists of the estrogen receptor alpha (ER-alpha) signaling pathway - cell viability counter screen (AID 743074; calls by dose curve; further: nearly all actives have a fitted effect of over 45% in size).
For experiment [11], the target named is Estrogen receptor (Homo sapiens) (UniProt P03372). Put plainly: qHTS assay to identify small molecule agonists of the estrogen receptor alpha (ER-alpha) signaling pathway (AID 743075; calls by dose curve).
Chain of Estrogen receptor (Homo sapiens) (P03372 whole entry, looked up): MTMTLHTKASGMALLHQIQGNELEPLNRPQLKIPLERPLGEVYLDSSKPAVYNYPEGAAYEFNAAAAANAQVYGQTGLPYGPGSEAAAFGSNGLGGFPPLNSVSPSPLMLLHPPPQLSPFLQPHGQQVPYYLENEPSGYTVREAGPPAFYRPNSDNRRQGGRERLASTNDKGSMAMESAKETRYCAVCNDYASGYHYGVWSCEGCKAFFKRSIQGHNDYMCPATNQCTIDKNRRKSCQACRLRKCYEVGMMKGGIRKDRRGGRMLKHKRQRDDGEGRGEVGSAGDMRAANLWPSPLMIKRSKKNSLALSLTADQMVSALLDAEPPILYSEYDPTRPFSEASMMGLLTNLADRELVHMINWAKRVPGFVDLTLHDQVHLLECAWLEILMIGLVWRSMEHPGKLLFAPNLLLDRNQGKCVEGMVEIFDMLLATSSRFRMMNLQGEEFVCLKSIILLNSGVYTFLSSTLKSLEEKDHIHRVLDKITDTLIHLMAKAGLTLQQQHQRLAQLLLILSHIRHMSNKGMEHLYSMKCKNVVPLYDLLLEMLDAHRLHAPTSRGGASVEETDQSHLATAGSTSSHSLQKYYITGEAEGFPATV
For experiment [12] the target is unchanged. Put plainly: qHTS assay to identify small molecule agonists of the estrogen receptor alpha (ER-alpha) signaling pathway using the BG1 cell line (AID 743079). Further: nearly all actives have a fitted effect of over 20% in size. To be noted: BG1Luc4E2 cells, ERE-luciferase agonist, 22 h.
Experiment [13] in a line: qHTS assay to identify small molecule antagonists of the estrogen receptor alpha (ER-alpha) signaling pathway using the BG1 cell line (AID 743080; calls by dose curve;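 further: BG1 cells stimulated with 17beta-estradiol alongside compound; nearly all actives have a fitted effect of over 25% in size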). In a few lines: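 Luciferase inhibition measured with ONE-Glo after 30 min at RT in BG1Luc4E2 cells given test compounds and 17beta-estradiol for 21.5 h at 37 C; CellTiter-Fluor viability read in the same wells beforehand.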

A short description of experiment [14]: qHTS assay to identify small molecule antagonists of the estrogen receptor alpha (ER-alpha) signaling pathway using the BG1 cell line - cell viability counter screen (AID 743081).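 Further: compound given together with 17beta-estradiol as the ER stimulus; nearly all actives have a fitted effect of over 45% in size.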
A further experiment concerns the target Aromatase (Homo sapiens) (UniProt P11511). As to the kind of experiment: qHTS assay to identify aromatase inhibitors (AID 743083). Further: nearly all actives have a fitted effect of over 55% in size.
The nature of experiment [15]: qHTS assay to identify aromatase inhibitors - cell viability counter screen (AID 743084).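 Further: cells stimulated with testosterone during compound exposure; nearly all actives have a fitted effect of over 55% in size.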
Experiment [16] deals with Androgen receptor (Homo sapiens) (UniProt P10275). Put plainly: qHTS assay to identify small molecule agonists of the androgen receptor (AR) signaling pathway (AID 743036; active means well fitted activation curve with a large enough effect in the signal ratio in the repeat runs, with a control signal flat, not every such curve was filed as active; the % refers to the signal ratio). In a few lines:
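AR-bla HEK293 cells, 2,000/well; 4 h preincubation 37C/5% CO2; compound (DMSO) 16 h at 37C; LiveBLAzer B/G FRET substrate 2 h RT; fluorescence intensity read-out.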

Experiment [17] in a line: qHTS assay to identify small molecule antagonists of the thyroid receptor (TR) signaling pathway (AID 743065). Further: nearly all actives have a fitted effect of over 55% in size. The gist of the method:
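GH3.TRE-Luc rat pituitary cells carrying two TR response elements driving luciferase were plated for 4 h, given compound plus 1 nM T3 (final), and incubated 23.5 h at 37 C. ONE-Glo luminescence measured reporter inhibition; CellTiter-Fluor fluorescence tracked cytotoxicity.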

Experiment [18] has as its target Estrogen receptor (Homo sapiens) (UniProt P03372). Put plainly: qHTS assay to identify small molecule antagonists of the estrogen receptor alpha (ER-alpha) signaling pathway (AID 743069; active means well fitted curve in the direction sought with a large enough effect in the signal ratio in the repeat runs, not every such curve was filed as active; the % refers to the signal ratio). In a few lines: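 HEK293 cells stably carrying an ER-alpha-UAS-bla beta-lactamase reporter were pre-cultured overnight in 2% charcoal-stripped FBS medium. Test compounds in DMSO were added together with 17beta-estradiol for 18 hr at 37C. Read-out was fluorescence after 2 hr with LiveBLAzer B/G FRET substrate at room temperature.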

Experiment [19] is described as follows: qHTS assay to identify small molecule antagonists of the glucocorticoid receptor (GR) signaling pathway - cell viability counter screen (AID 720693). Further: nearly all actives have a fitted effect of over 55% in size.

Several values for one entry are separate records, joined by “and”; a condition that tells them apart may be missing. Equal values may be shown once. Results filed as inconclusive are left out. Some compounds were tested as several samples or in several runs, with calls that do not always agree. Activity calls are given as the source filed them. Unless noted, the call rests on the fitted dose curve; in most records, active means well fitted curve in the direction sought with a large enough effect in the repeat runs; inconclusive means weak or mixed curves; inactive means no such curve, though single readings can be large; an effect the other way counts as inactive or inconclusive.
On the % scale 0 is the no-effect control and ±100 the full control effect.

Chain of Aromatase (Homo sapiens) (P11511 whole entry, looked up): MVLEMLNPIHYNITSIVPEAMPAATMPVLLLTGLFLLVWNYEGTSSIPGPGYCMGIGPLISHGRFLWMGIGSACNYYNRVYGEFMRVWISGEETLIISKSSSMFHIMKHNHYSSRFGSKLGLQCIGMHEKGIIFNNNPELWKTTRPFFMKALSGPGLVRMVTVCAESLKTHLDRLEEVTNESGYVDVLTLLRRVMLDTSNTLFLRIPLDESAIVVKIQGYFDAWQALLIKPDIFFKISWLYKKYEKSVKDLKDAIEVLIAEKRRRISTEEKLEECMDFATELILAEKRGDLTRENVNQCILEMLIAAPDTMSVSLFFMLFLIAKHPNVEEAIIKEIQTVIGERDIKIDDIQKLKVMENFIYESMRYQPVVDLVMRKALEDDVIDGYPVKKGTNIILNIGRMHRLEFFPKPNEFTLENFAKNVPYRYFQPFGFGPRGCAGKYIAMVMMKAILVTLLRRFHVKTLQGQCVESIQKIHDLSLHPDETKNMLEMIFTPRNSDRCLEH

Take `BrCc1ccc(Br)cc1`: the Potency entry in [1], in experiment [2], in experiment [3], in [4], in [5] and in experiment [6] was “inactive” each time. For the same compound, the Potency result in experiment [7], in [8], in experiment [9], in experiment [10], in [11] and in [13] was “inactive” throughout. Also, the Potency result (in experiment [14]; with Aromatase (Homo sapiens); in experiment [15]) was “inactive” each time. Also, the activation in experiment [12] (at 70.3 µM (top of the series)) was -9.06% (inactive).
For `CCOC(=O)CC(SP(=S)(OC)OC)C(=O)OCC` (centres undefined), the Potency entry in experiment [1], in experiment [4], in experiment [5], in experiment [6], in experiment [7] and in experiment [8] was “inactive” in each case. The Potency result in experiment [17], in experiment [9], in experiment [18], in experiment [10], in [11] and in experiment [13] was “inactive” in each case. In addition, the Potency entry (in experiment [14]; in the experiment with Aromatase (Homo sapiens); in experiment [15]) was “inactive” in each case. The Potency result was “inactive and 64.8 µM (active)” in experiment [2]; “inactive and 58.8 µM (active)” in experiment [3]. Further, in experiment [16], the compound was classed as inactive.
On to `CCCOC(=O)Cc1ccc(OCC(=O)N(CC)CC)c(OC)c1`, for which the Potency entry in experiment [19], in experiment [3], in experiment [4], in experiment [6], in experiment [8] and in experiment [9] was “inactive” each time. Moreover, the Potency entry (in experiment [10]; with Aromatase (Homo sapiens); in experiment [15]) was “inactive” in each case.
In the case of `C[C@@H](N)[C@@H](O)c1ccccc1`, the Potency result in [19], in experiment [4], in [6], in [8], in [9] and in experiment [10] was “inactive” each time. Further, the Potency entry (in [14]; with Aromatase (Homo sapiens); in experiment [15]) was “inactive” each time.
For `O=C(O)C(F)(F)C(F)(F)C(F)(F)C(F)(F)C(F)(F)C(F)(F)F`, the Potency entry in experiment [19], in experiment [2], in experiment [3], in experiment [4], in experiment [6] and in [8] was “inactive” throughout. Besides, the Potency result (in experiment [17]; in experiment [9]; in [14]; with Aromatase (Homo sapiens); in experiment [15]) was “inactive” each time.
In the case of `N=C(N)[Se]`, the results for the Potency in [1], in experiment [2] and in experiment [3] were 4.87 µM (active), 2.44 µM (active) and 2.44 µM (active), respectively. For the same compound, the Potency result in [4], in experiment [6], in experiment [8], in [17], in experiment [9] and in experiment [10] was “inactive” throughout. For the same compound, the Potency result (in experiment [11]; in experiment [13]; with Aromatase (Homo sapiens); in experiment [15]) was “inactive” throughout. In experiment [12] (at 95 µM (top of the series)), the activation is -2.62% (inactive).
On to `CNC(=O)Oc1cc(C)c(N(C)C)c(C)c1`, for which the Potency entry in experiment [19], in experiment [4], in experiment [6], in experiment [17], in experiment [9] and in [10] was “inactive” in each case. The Potency result (in experiment [14]; in the experiment with Aromatase (Homo sapiens); in experiment [15]) was “inactive” throughout.
For the compound `CC(C)N(Cc1ccccc1)C(=O)C(C)(C)C`, the Potency entry in experiment [19], in experiment [4], in [5], in experiment [6], in [7] and in experiment [8] was “inactive” in each case. The Potency result (in experiment [9]; in experiment [10]; in experiment [14]; with Aromatase (Homo sapiens); in [15]) was “inactive” in each case. Further, the Potency in experiment [1] is 61.1 µM (active). The compound was called inactive in [16].
Consider `O=C(O)c1c(Cl)ccc2cc(Cl)cnc12`, for which the Potency result in [1], in [2], in experiment [3], in experiment [4], in experiment [6] and in experiment [8] was “inactive” throughout. The Potency entry in [17], in experiment [9], in [10], in [11], in experiment [13] and in experiment [14] was “inactive” throughout. Moreover, the Potency entry (with Aromatase (Homo sapiens); in experiment [15]) was “inactive” each time. Also, the activation in [12] (at 70.3 µM (top of the series)) is 3.83% (inactive).

(Values after PubChem BioAssay (Tox21).)
